# Assay results reported in PubChem BioAssay (EPA / NIEHS).
# Where “and” joins values, the source holds several entries; their conditions need not be identical. Identical values can stand only once. Inconclusive results are not listed. More than one record can exist for a structure, and the calls need not agree. Calls of active or inactive are those of the source. How the source made its calls: active means hit-call score of the fitted dose curve at least 0.9, where 1 is the maximum; inconclusive means response in the unintended direction; inactive means score below 0.9.
# System: Sodium/Iodide Symporter (NIS), SLC5A5 (gene 6528)
# Assay: CPHEA_Stoker_NIS_Inhibition_RAIU: CPHEA's Radioactive Iodide Uptake (RAIU) Assay for Sodium/Iodide Symporter (NIS) Inhibition, Stoker and Laws Labs (AID 2283841)
# Method: CPHEA_Stoker_NIS is a cell-based, single-readout assay that uses hNIS-HEK293T-EPA, a novel human kidney cell line expressing human NIS, with measurements taken at 2 hours after chemical dosing in a 96-well plate. This radioactive iodide uptake (RAIU) assay is used to identify inhibitors of NIS-mediated iodide uptake. A parallel cytoxicity assay (Cell Titer Glo, Promega) was also run in the same cell line.CPHEA_Stoker_NIS_Inhibition_RAIU is one of 2 assay components measured from the CPHEA_Stoker_NIS assay. It is designed to make measurements of radioactive substrate uptake to understand transporter function, as detected with 125-i signals by MicroBeta radioactivity plate reader technology.Data from the assay component CPHEA_Stoker_NIS_Inhibition_RAIU was analyzed at the endpoint, CPHEA_Stoker_NIS_Inhibition_RAIU, in the positive analysis fitting direction relative to DMSO as the negative control and baseline of activity. Measures of radioactive substrate uptake for loss-of-signal activity can be used to understand the effects on transporter function at the pathway level as they relate to the sodium-iodide symporter, gene SLC5A5. To generalize the intended target to other relatable targets, this assay endpoint is annotated to the transporter intended target family, where the subfamily is sodium-iodide symporter (NIS).
# hNIS-HEK293T-EPA cells were seeded with a MultiFlo FX dispenser (BioTek, Winooski, VT) into ScintiPlate-96 microplates (Perkin Elmer, Waltham, MA) at a density of 4.0x10^4 cells per well in 200uL growth media and incubated for 40 hours before experimentation. On day of the assay, carrier-free 125I (Perkin-Elmer, Waltham, MA; specific activity: 17.4Ci/mg) was diluted with Hanks' balanced salt solution (Sigma, St. Louis, MO) supplemented with 10mM HEPES (uptake buffer; pH 7.4) at 5uCi/mL (288pg 125I/mL uptake buffer; 2.30nM). The assay was initiated by washing cells twice with 200uL uptake buffer using a 96-well Tecan HydroSpeed plate washer (Tecan, Mannedorf, Switzerland). Uptake buffer (59.7uL) was then added back to each well. Chemical samples (350nL at 200X) were administered using the HDR tool as previously described to achieve a 1X chemical/0.5% final DMSO concentration with subsequent addition of 10uL of 125I dilution (final [125I]: 329pM; 2.88pg/well) for a final reaction volume of 70uL/well. Cells were incubated at room temperature for 2 hours and then washed twice with 200uL ice cold uptake buffer. All uptake buffer was aspirated from wells, plates were sealed, and read on a MicroBeta2 plate reader (Perkin Elmer, Waltham, MA) using a detection protocol to measure CPM corresponding to intracellular 125I concentration. Each chemical concentration (0.001, 0.01, 0.1, 1.0, 10, and 100uM) was assayed in triplicate with three independent biological replicate plates (3 sequential cell passages). Additionally, a concentration response of NaClO4 (0.001, 0.01, 0.1, 1.0, 10, and 100uM) served as a positive control inhibition curve on each RAIU assay plate. DMSO control wells were assayed on each plate as a measure of maximum iodide uptake for normalization and determination of intra- and inter-assay variation. (Toxicol In Vitro, 2017, 40:66-78).
SMILES,outcome,AC50
ClC1=C(Cl)[C@]2(Cl)[C@@H]3[C@@H]4C[C@@H]([C@H]5O[C@@H]45)[C@@H]3[C@@]1(Cl)C2(Cl)Cl,inactive,–
O=C(O)C(F)(F)C(F)(F)C(F)(F)C(F)(F)C(F)(F)C(F)(F)C(F)(F)C(F)(F)F,–,12 µM (active)
CCSC(=O)N(CC)C1CCCCC1,inactive,–
CCCCCCCCCC[N+](C)(C)CCCCCCCCCC,inactive,–
CC#Cc1cc(C)nc(Nc2ccccc2)n1,inactive,–
CCC(C)(c1ccc(O)cc1)c1ccc(O)cc1,inactive,–
O=C(O)C(F)(F)C(F)(F)C(F)(F)C(F)(F)C(F)(F)C(F)(F)C(F)(F)C(F)(F)C(F)(F)F,inactive,12.8 µM (active)
O=NN(c1ccccc1)c1ccccc1,inactive,–
CO/C=C(/C(=O)OC)c1ccccc1COc1cccc(C(F)(F)F)n1,inactive,–
NS(=O)(=O)C(F)(F)C(F)(F)C(F)(F)C(F)(F)C(F)(F)C(F)(F)C(F)(F)C(F)(F)F,inactive,–
CC(C)(c1ccccc1)c1ccc(O)cc1,inactive,–
O=C(O)C(F)(F)C(F)(F)C(F)(F)C(F)(F)C(F)(F)F,inactive,–
Oc1ccc(C(c2ccc(O)cc2)(C(F)(F)F)C(F)(F)F)cc1,inactive,–
CCC(=O)O[C@H]1CC[C@H]2[C@@H]3CCC4=CC(=O)CC[C@]4(C)[C@H]3CC[C@]12C,inactive,–
O=S(=O)(O)C(F)(F)C(F)(F)C(F)(F)C(F)(F)C(F)(F)C(F)(F)F,–,23.3 µM (active) and 7.48 µM (active) and 2.33 µM (active)
O=S(=O)(O)C(F)(F)C(F)(F)C(F)(F)C(F)(F)F,inactive,–
ClC1=C(Cl)[C@]2(Cl)[C@@H]3[C@@H](Cl)[C@H]4O[C@H]4[C@@H]3C1(Cl)C2(Cl)Cl,inactive,–
Cc1cccc(C)c1N,inactive,–
CCC(C)c1cc([N+](=O)[O-])cc([N+](=O)[O-])c1O (stereo not drawn),inactive,–
CCOC(=O)C(O)(c1ccc(Cl)cc1)c1ccc(Cl)cc1,inactive,–
CCNc1nc(NC(C)C)nc(SC)n1,inactive,–
Cc1ccccc1CO[C@@H]1C[C@@]2(C(C)C)CC[C@]1(C)O2,inactive,–
